Here are results for twelve compounds from PubChem BioAssay (Tox21).

Several values for one entry are separate records, joined by “and”; a condition that tells them apart may be missing. Identical values can stand only once. Records with an inconclusive call do not appear. Activity calls are given as the source filed them. Calls follow the shape of the dose curve; as a rule, active = well fitted cell-killing curve with a large enough effect in the repeat runs; inconclusive = weak or mixed curves, or effect the other way; inactive = flat fitted curve, though single readings scatter.

Experiment [1] in a line: cAMP Responsive Elements (CRE) small molecule antagonists, cell-based qHTS assay: qHTS cell viability counter screen (AID 2060913). Also: nearly all actives have a fitted effect of over 40% in size. Put shortly:
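Cytotoxicity read in the same wells as the CRE-bla HEK293T antagonist assay: after 3 h compound with 0.25 uM NKH477 final and 2 h beta-lactamase substrate, CellTiter-Glo luminescence measured.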

A short description of experiment [2]: cAMP Responsive Elements (CRE) small molecule agonists, cell-based qHTS assay: qHTS cell viability counter screen (AID 2060914). Also: nearly all actives have a fitted effect of over 50% in size. Put shortly:
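Cytotoxicity was measured as ATP luminescence (CellTiter-Glo, 30 min at room temperature) in the same wells as the CRE-bla FRET read-out. HEK293T CRE-bla cells had 3 h compound exposure at 37C/5% CO2.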
Potency is read from the fitted curve at half-maximal effect.

For the compound `CCCCCCCC(=O)OCCCCCC`, the Potency entry in experiment [1] and in experiment [2] was “inactive” throughout.
For the compound `O=C(NS(=O)(=O)/C=C/c1cccs1)c1ccc(F)cc1Br`, the Potency entry in experiment [1] and in experiment [2] was “inactive” in each case.
For `CCCOC(=O)C(C)O` (centres undefined), the Potency entry in experiment [1] and in experiment [2] was “inactive” throughout.
Turning to `C/C=C(\C)C(=O)OC/C=C(\C)CCC=C(C)C`, the Potency entry in experiment [1] and in experiment [2] was “inactive” in each case.
Turning to `CCN(CC)CCOC(=O)C(c1ccccc1)C1CCCCC1` (centres undefined), the Potency entry in experiment [1] and in experiment [2] was “inactive” each time.
`Cc1cc(NC(=O)C2=C(O)c3ccccc3S(=O)(=O)N2C)no1`: the Potency entry in experiment [1] and in experiment [2] was “inactive” in each case.
Take `CC(C)(C)CC(C)(C)c1ccc(OCCOCC[N+](C)(C)Cc2ccccc2)cc1`: the Potency in experiment [1] is 27.3 µM (active) and 29.8 µM (active); in experiment [2] it was 54.4 µM (active) and 29.8 µM (active).
As for `CCCCCC[C@@H](CCC)C(=O)O`, the Potency entry in experiment [1] and in experiment [2] was “inactive” each time.
With `CCOC(=O)Cn1c(=O)sc2cccc(Cl)c21`, the Potency result in experiment [1] and in experiment [2] was “inactive” throughout.
`COc1nccnc1NS(=O)(=O)c1ccc(N)cc1`: the Potency entry in experiment [1] and in experiment [2] was “inactive” in each case.
Regarding `CCCCC(CC)COC(=O)COc1cc(Cl)c(Cl)cc1Cl` (centres undefined), the Potency result in experiment [1] and in experiment [2] was “inactive” in each case.
Turning to `CCC(C)(Oc1ccc(C2(c3ccc(OC(C)(CC)C(=O)O)cc3)CCCCC2)cc1)C(=O)O` (centres undefined), the Potency entry in experiment [1] and in experiment [2] was “inactive” in each case.
